From PubChem BioAssay
Most compounds without a hit are left out; they make up all but 8.1% or so of the library.
SW480 rereplic: induces DNA re-replication in SW480 colon adenocarcinoma cells | 1.8% of 340,000 active | Potency, µM (series often up to 46.1 µM), for inactives: at the top dose re-replication activation, most hits filed as activators | SW480 DNA re-replication, Hoechst DNA content imaging, 48 h; note: % of control where 0% means no effect; nearly all actives have a fitted effect of over 55% in size
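Treated cells incubate 48 hr (37 C, 5% CO2), are stained 40 min with Hoechst, and nuclear fluorescence is enumerated; a rise in nuclei with high DNA signal marks re-replication.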
KB-3-1 tox: KB-3-1 parental cell cytotoxicity; KB-3-1 viability, CellTiter-Glo ATP luminescence, 72 h; Potency, µM (series often up to 46.1 µM), usual class: cytotoxic; 1.4% of 400,000 active; AID 1347075; note: % is set by controls: 0 for no effect and ±100 for the full control effect; nearly all actives have a fitted effect of over 60% in size
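Cytotoxicity in the drug-sensitive parental line KB-3-1 was scored as loss of CellTiter-Glo luminescence following 72 h incubation with compound. Values come from curve fitting of normalized concentration-response data.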
ELG1 repair inh: inhibitors of ELG1-dependent DNA repair in HEK293T cells. HEK293T ELG1-luciferase reporter, luminescence, 16 h; DNA damage induced by 5-fluorouridine. Potency, µM (titrated, usually from 46.1 µM), without a hit: at the top dose activity change, negative = inhibition, most hits filed as inhibitors. 2.3% of 330,000 active; note: % is set by controls: 0 for no effect and ±100 for the full control effect; nearly all actives have a fitted effect of over 55% in size
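Luminescence from the luciferase reporter, measured 30 min after ONE-Glo reagent at room temperature, was the read-out. Beforehand, 2,000 cells per well were exposed for 16 hr at 37 °C to 5-fluorouridine together with compound or vehicle.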
KB-V1 cytotox: kills drug-selected multidrug resistant KB-V1 cells | AID 1347076 | Potency, µM (highest dose often 46.1 µM), actives largely listed as cytotoxic | 3.4% of 400,000 active | KB-V1 MDR cells viability, CellTiter-Glo, 72 h; note: % is set by controls: 0 for no effect and ±100 for the full control effect; nearly all actives have a fitted effect of over 60% in size
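Potencies derive from concentration-effect curves fitted to normalized luminescence (CellTiter-Glo) of KB-V1 cells treated for 72 h at 37 degrees C in phenol-red-free DMEM containing 10% FBS.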
MCF10A rerep: induces DNA re-replication in MCF 10a normal breast cells; MCF 10A DNA re-replication, Hoechst nuclear intensity, 48 h; Potency, µM (doses to about 46.1 µM), for the others: top-dose activity, positive = re-replication, usual class: activators; 2.9% of 350,000 active; AID 624296; note: % of control where 0% means no effect; nearly all actives have a fitted effect of over 50% in size
Starred values were filed as active, the others as inactive; i = inactive; ? = inconclusive; · = no result given; [ ] = remark or other dose. Calls come from the whole dose curve; as a rule, active = well fitted curve in the direction sought with a large enough effect; inconclusive = small, poorly fitted or top-dose-only effect, or another doubt; inactive = no such curve, though single readings can be large; an effect the other way counts as inactive or inconclusive. Potency is the fitted concentration of half-maximal effect.

SMILES	SW480 rereplic	KB-3-1 tox	ELG1 repair inh	KB-V1 cytotox	MCF10A rerep
COc1cc(/C=C2/SC(=S)N(CCC(=O)Nc3ccccc3)C2=O)cc(OC)c1OC	0.9%	i	?	i	20.6µM*
CC(C)CNC(=O)CSc1nc2scc(-c3ccccc3)c2c(=O)[nH]1	-6.8%	i	-0.7%	?	?
Cc1c(C(=O)OC2CCCC2)[nH]c2c1C(=O)CC(c1ccco1)C2 (stereo not drawn)	?	0.517µM*	-9.9%	0.581µM*	?
CCOC(=O)c1c(C)[nH]c(C)c1S(=O)(=O)N(C)CC(=O)Nc1cc(C)ccc1OC	-11.3%	i	-1.4%	i	0.2%
O=C(O)c1ccccc1C(=O)OCCCCOC(=O)c1ccccc1C(=O)O	-3.8%	i	-7.0%	i	?
COc1ccc(NC(=O)c2sc3nc(C)c(C(=O)Nc4ccc(C)cc4C)c(-c4ccc(Cl)cc4)c3c2N)cc1	·	i	·	i	·
COc1ccc(Br)cc1CSC(=N)N	-4.0%	i	-23.7%	i	-7.3%
COCCCNC(=O)c1cccn2c(=O)c3cc4ccccc4cc3nc12	?	i	?	4.11µM*	13µM*
COc1ccccc1N1CCN(C(=O)Cn2c(=O)n3nc(-c4cccc(F)c4)nc3c3ccccc32)CC1	·	i	·	i	·
CCCCn1nc(NC(=O)CC)c2cc3cc(OC)ccc3nc21	20.6µM*	i	-13.0%	i	25.9µM*
C=CCN1C(=O)S/C(=C\c2ccc3c(c2)n(C)c(=O)n3C)C1=O	6.4%	i	?	18.4µM*	2.9%
COC(=O)c1ccccc1NC(=S)N(Cc1ccc2c(c1)OCO2)Cc1cc2cc(C)ccc2[nH]c1=O	4.5%	i	6.51µM*	i	-7.2%
CC(C)c1ccc(NC(=O)c2cc(Br)ccc2Br)cc1	3.8%	i	0.0%	i	?
Cc1sc2nc(COC(=O)c3ccc(Cl)c(N)c3)[nH]c(=O)c2c1C	7.7%	i	?	i	0.2%
Cc1ccc2cc3c(N)[nH]nc3nc2c1	·	i	3.5%	18.4µM*	-6.9%
Cc1cccc(NC(=O)C2(c3cccs3)CCOCC2)n1	-53.8%	i	9.8%	16.4µM*	-3.3%
Cc1cc(C)c(C(=O)COC(=O)c2cc([N+](=O)[O-])ccc2N2CCOCC2)cc1C	-2.7%	i	7.0%	18.4µM*	4.2%
C=CCC[C@@H](Cc1ccc(F)cc1)C(=O)OC[C@H](Cc1c[nH]c2ccccc12)NC(=O)[C@H](CC=C)CC(=O)N(CCO)Cc1ccccc1	?	i	18.3µM*	i	?
Nc1nc(SCc2ccc(Cl)c(Cl)c2)n[nH]1	4.8%	i	?	i	-6.7%
COc1ccc(OC)c2c1C(=O)C(Cl)=C(Cl)C2=O	?	5.8µM*	20.6µM*	5.17µM*	2.59µM*
COc1ccc(CCNc2nc(N3CCCCC3)nc(N3CCCCC3)n2)cc1OC	?	?	20.6µM*	?	?
O=C(Cn1cc(S(=O)(=O)Cc2ccccc2Cl)c2ccccc21)NCCc1ccccc1	·	i	·	i	·
O=C(Cn1cc[n+](CC(=O)c2ccc(Cl)cc2Cl)c1)c1ccc(Cl)cc1Cl	2.3%	?	?	i	-1.6%
CN(C(=O)c1cccc(NC(=O)Cc2ccc(NC(=O)C3CCCN(C(=O)C4CCCCC4)C3)cc2)c1)C1CCCC1 (stereo not drawn)	?	i	·	i	15.2%
c1c2c(cc3sc(N4CCCCC4)nc13)OCO2	-2.3%	9.2µM*	?	?	8.7%
Cn1c(=O)c2c(SCC(=O)c3ccccc3)nc(C3CC3)nc2n(C)c1=O	-5.4%	i	?	i	1.2%
Cc1cc(C)n(-c2nc(N(c3ccccc3)c3ccccc3)nc(-n3nc(C)cc3C)n2)n1	17.3%	18.4µM*	25.9µM*	2.59µM*	?
CC1CN(CCOc2ccccc2-c2ccccc2)CC(C)O1 (stereo not drawn)	-2.6%	?	-12.0%	20.6µM*	21.2%
CCOC(=O)C(C#N)(Cc1cc(OC)cc(OC)c1)Cc1cc(OC)cc(OC)c1	15.6%[9.22 µM]	i	·	i	-14.8%
